SW480 rereplic: DNA re-replication induction in SW480 cells; SW480 DNA re-replication, Hoechst DNA content imaging, 48 h; Potency, µM (series often up to 46.1 µM), usual class: activators; 340,000 tested, 1.8% active; AID 624297; further: nearly all actives have a fitted effect of over 55% in size
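250 cells/well; 23 nL cpd via pin tool; 48 hr, 37 C, 5% CO2; Hoechst 40 min; imager read of total nuclear intensity, ex 405/em 500-530 nm.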
Vif-APOBEC3F blk: Vif-A3F binding inhibition | Potency, µM (top dose mostly 46.1 µM) | 390,000 tested, 0.2% active | HeLa A3F-eYFP + Vif (tagged APOBEC3F with the HIV-1 protein that degrades it), YFP fluorescence increase; further: nearly all actives have a fitted effect of over 65% in size
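Fluorescence increase (Ex 488/Em 500-530) after overnight compound treatment at 37 deg C flags inhibition of Vif-driven A3F-eYFP loss in stable HeLa A3F-eYFP/Vif cells seeded overnight beforehand.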
IL1B secr inh: inflammasome signaling inhibition, IL-1 beta readout; THP-1 LPS/ATP IL-1B secretion, AlphaLISA, 16 h; active compounds read low; activity change, % at 57.5 µM; 360,000 tested, 4.7% active; AID 743279; in the data active means activity change below about -50%; inconclusive means mostly about -30% to -49%
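Secreted IL-1B measured by AlphaLISA bead assay after 16 h compound exposure of THP-1 cells; compounds (final up to 57.5 uM) added 1 h before LPS (250 ng/mL) and ATP (1.25 mM) stimulation; lower signal means less secretion.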
Vif-A3G inh: inhibitors of Vif-APOBEC3G interaction | AID 602310 | Potency, µM (doses to about 46.1 µM), usual class: inhibitors | Q9HC16 | HeLa A3G-eYFP + Vif (tagged APOBEC3G with the HIV-1 protein that degrades it), YFP fluorescence, overnight | 410,000 tested, 0.076% active; further: nearly all actives have a fitted effect of over 60% in size
Target sequence (Q9HC16 whole entry, looked up): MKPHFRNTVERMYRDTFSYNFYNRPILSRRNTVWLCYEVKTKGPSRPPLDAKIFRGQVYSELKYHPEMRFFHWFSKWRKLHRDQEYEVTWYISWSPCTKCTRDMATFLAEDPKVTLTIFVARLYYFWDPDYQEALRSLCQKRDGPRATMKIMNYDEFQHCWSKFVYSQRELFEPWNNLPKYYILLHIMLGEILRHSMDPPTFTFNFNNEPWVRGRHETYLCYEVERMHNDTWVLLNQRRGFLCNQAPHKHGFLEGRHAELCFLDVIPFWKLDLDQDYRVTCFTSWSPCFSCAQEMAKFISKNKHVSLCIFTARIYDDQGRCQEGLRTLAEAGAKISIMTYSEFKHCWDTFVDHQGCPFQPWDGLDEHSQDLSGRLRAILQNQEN
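HeLa cells stably expressing Vif and C-terminally eYFP-tagged A3G, seeded overnight at 37 deg C, then exposed to compound by pintool overnight at 37 deg C. Rise in yellow fluorescence (Ex 488/Em 500-530, Acumen) marks blocked Vif-driven A3G degradation.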
MCF10A rerep: inducers of DNA re-replication in MCF 10A breast cells; MCF 10A DNA re-replication, Hoechst nuclear intensity, 48 h; Potency, µM (doses to about 46.1 µM), actives largely listed as activators; 350,000 tested, 2.9% active; AID 624296; further: nearly all actives have a fitted effect of over 50% in size
Giardia kill: kills Giardia lamblia; Giardia lamblia trophozoite viability; activity change, % at 7.66 µM, hits read low; 340,000 tested, 0.15% active; in the data active means activity change below about -80%; inconclusive means between about -30% and that limit;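 further: parasites exposed to compound for two days anaerobically before the ATP read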
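Trophozoites 100 cells/well + cpd; 48 hrs, 37 deg C, anaerobic. ATPLite 1-Step added, 15-30 min RT, luminescence read (ATP-based viability).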
Each line names hits and unclear results; the compound was inactive in the other large screens. Most compounds without a hit are left out; they make up all but 6.9% or so of the library. Unless noted, the call rests on the fitted dose curve; in most records, active means well fitted curve in the direction sought with a large enough effect; inconclusive means small, poorly fitted or top-dose-only effect, or another doubt; inactive means no such curve, though single readings can be large; an effect the other way counts as inactive or inconclusive.

Cc1ccc(NC(=O)C2CC(=O)N(Cc3ccccc3)C2)cc1S(=O)(=O)N1CCCCCC1 (centres undefined)	IL1B secr inh -52
CCOC(=O)C(Cc1ccc(O)cc1)NC(=O)CNC(=O)C(CC(C)C)NC(=O)OC(C)(C)C (centres undefined)	IL1B secr inh -98.7, MCF10A rerep inconclusive
Cc1ccc(OCC(=O)Nc2cc(-c3nc4cc(Cl)ccc4o3)ccc2C)c(C)c1	none (no result: SW480 rereplic, Vif-APOBEC3F blk, IL1B secr inh, MCF10A rerep, Giardia kill)
COc1ccc(-c2cc(C)no2)cc1S(=O)(=O)N1CCN(c2ccccn2)CC1	IL1B secr inh -77.3
COc1cc(C2CC(=O)Nc3c2c(=O)n(C)c2ncnn32)cc(OC)c1OC (centres undefined)	none (no result: SW480 rereplic, IL1B secr inh, MCF10A rerep, Giardia kill)
Cc1ccc(Nc2nc(N)nc(CCl)n2)c(C)c1	IL1B secr inh -88.7, MCF10A rerep inconclusive
COc1cccc(CNCC(O)(c2ccc(Cl)cc2)c2ccc(Cl)cc2)c1	SW480 rereplic inconclusive, IL1B secr inh -57.1, MCF10A rerep inconclusive
COc1ccccc1-c1nnc2n(CCc3ccccc3)c(=O)c3ccccc3n12	none (no result: SW480 rereplic, IL1B secr inh, MCF10A rerep, Giardia kill)
O=c1c2ccccc2oc2cc(C#CC3(O)CCCCC3)ccc12	MCF10A rerep 21µM, Giardia kill inconclusive
Cc1cc(C)cc(NC(=O)CSc2nnc(CN3CCOCC3)n2C)c1	none
O=[N+]([O-])c1ccc(N/N=C/c2cccc(O)c2O)cc1	SW480 rereplic inconclusive, IL1B secr inh inconclusive, Vif-A3G inh inconclusive, MCF10A rerep 23.1µM
Cc1ccc(/C=C2\SC(=S)N(CCCC(=O)Nc3cccnc3)C2=O)cc1	SW480 rereplic inconclusive, IL1B secr inh inconclusive, MCF10A rerep inconclusive
CCN(CC)CCn1c2ccccc2c2nc3ccc([N+](=O)[O-])cc3cc21	SW480 rereplic 21µM, Vif-APOBEC3F blk inconclusive, MCF10A rerep inconclusive
CCOc1ccccc1NC(=O)Cn1cnc2c1c(=O)n(C)c(=O)n2C	none (no result: SW480 rereplic, IL1B secr inh, MCF10A rerep, Giardia kill)
CC(=O)Oc1ccc2ccccc2c1C(NC(=O)C(C)C)c1cccc([N+](=O)[O-])c1 (centres undefined)	SW480 rereplic inconclusive, IL1B secr inh -74, MCF10A rerep inconclusive
O=C(CNc1ccc2ccccc2c1)N/N=C/c1cc2ccccc2nc1Cl	MCF10A rerep 18.4µM
O=C(Nc1ccc(Cl)c(Cl)c1)c1ccc(Cn2c(=O)[nH]c3ccsc3c2=O)cc1	Vif-APOBEC3F blk inconclusive, MCF10A rerep 16µM
CCCn1nc(NC(C)=O)c2cc3cccc(C)c3nc21	SW480 rereplic 18µM, MCF10A rerep 18µM
CN(CC(=O)O)c1ccc(/C=C2\C=Cc3ccccc32)cc1	none (no result: SW480 rereplic, Vif-APOBEC3F blk, IL1B secr inh, MCF10A rerep, Giardia kill)
Cc1cc(=O)n(Cc2ccc(F)cc2Cl)c2c1c(C)nn2C	none (no result: SW480 rereplic, IL1B secr inh, MCF10A rerep, Giardia kill)
CCN(CC)CCN(C(=O)c1ccc(C(=O)OC)cc1)c1nc2ccc(Cl)cc2s1	none (no result: SW480 rereplic, IL1B secr inh, MCF10A rerep, Giardia kill)
Cc1ccc(Nc2c(-c3ccccn3)nc3ccc(C)cn23)cc1	SW480 rereplic 21µM, Vif-APOBEC3F blk inconclusive
CN(C)C(=O)NC1c2ccccc2-c2ccccc21	none
COc1cc(OC)cc(-n2nnnc2SCC(=O)N2CCCc3ccccc32)c1	none
Cc1ccc2[nH]c(C)cc(=S)c2c1	SW480 rereplic 21µM, IL1B secr inh -69, MCF10A rerep 23µM
COc1ccccc1CCN1CCCC(CN(C)CC(C)(C)CO)C1 (centres undefined)	MCF10A rerep inconclusive
O=C(O)COc1ccc(/C=C2\SC(=Nc3ccccc3)N(c3ccccc3)C2=O)cc1	none
Nc1ccc2nc(-c3ccccc3)sc2c1	SW480 rereplic inconclusive, MCF10A rerep 25.9µM, Giardia kill inconclusive
Cc1ccn2c(Nc3ccccc3C)c(-c3ccncc3)nc2c1	SW480 rereplic inconclusive, IL1B secr inh -89
CCOC(=O)Cn1nc(-c2ccccc2)c2cnc3ccc(OCC)cc3c21	none (no result: SW480 rereplic, IL1B secr inh, MCF10A rerep, Giardia kill)
